# D1 antag: human D1 dopamine receptor antagonism | P21728 | HEK293 TREx D1 cells, calcium flux, dopamine EC80; hits give low values | activity change, negative = inhibition, % at 10 µM | 3.2% of 360,000 active | AID 504652; in the data active = activity change below about -30%
#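 Kinetic fluorescence of a calcium dye serves as the read-out. D1-expressing Hek293 Trex cells, induced overnight at 30 C, are exposed to compound for 180 s before an EC80 dopamine addition, then read 180 s further.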
# D3 antag: antagonists of human D3 dopamine receptor. P35462. D3R cells, DiscoveRx beta-arrestin luminescence, antagonist mode; hits give low values. max response, negative = inhibition, %. 2.5% of 360,000 active. AID 652054; in the data active = max response below about -50%; inconclusive = no clear call, values can overlap the other calls
# Target sequence (P35462 whole entry, looked up): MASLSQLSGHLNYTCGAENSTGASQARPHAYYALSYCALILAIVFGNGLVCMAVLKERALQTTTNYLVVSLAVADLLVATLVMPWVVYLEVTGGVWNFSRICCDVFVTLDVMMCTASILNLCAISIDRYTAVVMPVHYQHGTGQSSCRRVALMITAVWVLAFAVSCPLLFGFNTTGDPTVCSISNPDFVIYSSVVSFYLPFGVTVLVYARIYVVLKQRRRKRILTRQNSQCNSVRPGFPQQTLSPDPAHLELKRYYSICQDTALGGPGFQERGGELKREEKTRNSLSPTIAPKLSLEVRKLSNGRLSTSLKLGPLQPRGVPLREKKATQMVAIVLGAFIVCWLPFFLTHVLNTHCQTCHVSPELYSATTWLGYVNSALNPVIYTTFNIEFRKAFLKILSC
#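 Cells plated overnight at 1500 cells/well, then exposed to library compounds with dopamine controls for 90 minutes at 37 degrees C. DiscoveRx reagent added for 30–60 minutes at room temperature; luminescence read, quantitative HTS format.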
# D1 potentiator: human D1 dopamine receptor positive modulation; P21728; HEK293 TREx D1 cells, calcium flux, dopamine EC20 potentiation; 0.036% of 360,000 active; potentiation, % at 10 µM; in the data active = potentiation above about 30%
# D1 ag: activates the human D1 dopamine receptor; HEK293 T-REx D1 cells, calcium flux, agonist mode; P21728; activation, % at 2 µM; 1% of 360,000 active; in the data active = activation above about 30%
#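 Agonism was scored from calcium flux recorded over 180 s (1 read/s) after pintool compound addition, following a 10-cycle baseline. Cells were inducible force-coupled HEK293 TREx D1, plated overnight at 30 C and loaded with no-wash calcium dye.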
# DRD3 agonist: activates the human D3 dopamine receptor | P35462 | max activation, % | 0.58% of 410,000 active | D3R DiscoveRx beta-arrestin cells, luminescence, 90 min; in the data active = max activation above about 30%
#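 Agonist-mode cell screen: cells plated at 1500/well and incubated overnight at 37 °C, then exposed to library compounds for 90 min at 37 °C. Detection reagent was added for 30–60 min at room temperature, and luminescence was read.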
# Numbers stand for hits; i = inactive; ? = inconclusive; nt = no result given; ! = not active in a repeat. Compounds with a hit are over-represented: about 6% of the library has one in this group of screens.
SMILES,D1 antag,D3 antag,D1 potentiator,D1 ag,DRD3 agonist
CCOc1ccc(-c2csc(-c3c(N)c(C(=O)c4ccc5c(c4)OCO5)n4ccccc34)n2)cc1,i,nt,i,42,i
CCOc1ccc(C(=O)Nc2ccc3oc(-c4cccc5ccccc45)nc3c2)cc1,i,nt,i,i,i
O=C(Nc1ccc(/C=C/c2ccc(NC(=O)c3cc(S(=O)(=O)O)c4cccnc4c3O)cc2S(=O)(=O)O)c(S(=O)(=O)O)c1)c1cc(S(=O)(=O)O)c2cccnc2c1O,nt,nt,nt,nt,i
Cc1cc(C)c(C)c(OCC(O)CN2CCN(c3ccccn3)CC2)c1 (centres undefined),i,i,i,i,62.7
COc1ccc(OC)c(CNc2nc3ccccc3n2CCN2CCCCC2)c1,i,?,i,i,i
COC(=O)c1ccccc1NS(=O)(=O)c1ccc2c(c1)oc(=O)n2C,i,i,i,i,i
Cc1ccc(O)c2ncccc12,nt,nt,nt,nt,i
Cc1ccc(-c2nc3ccc(C)cn3c2Cc2ccsc2)cc1,nt,i,nt,nt,i
C=CCn1c(SCC(=O)NC2CCCCC2)nnc1-c1ccccn1,-32,i,i,i,i
CCOc1ccccc1C(=O)NC1CCN(Cc2ccccc2)CC1,-31,-73,i,i,i
COc1ccc(CN/C(C)=C(/C#N)C(N)=O)cc1OC,-66,i,i,i,i
CN1CCC(NC(=O)c2cc(-c3cccc(Br)c3)nc3ccccc23)CC1,-35,i,i,38,i
CCOc1ccccc1OCC(=O)Nc1ccc(OC)c(S(=O)(=O)N2CCCCC2)c1,i,i,i,i,i
Cc1ccc(C)c(NC(=O)CSc2nc3ccccc3nc2N2CCOCC2)c1,-46!,i,i,i,i
CN1CCC(OC(=O)COc2ccc(C(C)(C)C)cc2)CC1,i,-56,i,i,i
COc1cc(CCCN2C(=O)C(=O)NC[C@@H]2C(C)O)cc(OC)c1OC (some centres undefined),-37,i,i,i,i
CSc1ccccc1C(=O)NC1CCSc2ccccc21 (centres undefined),-41,i,i,i,i
CCCc1ccc(S(=O)(=O)NCC2CCCN2CC)cc1 (centres undefined),i,i,i,i,i
O=C(Nc1cc(Sc2ccccn2)cc([N+](=O)[O-])c1)c1ccc(Cl)cc1,i,i,i,i,i
O=c1[nH]c2ccc(S(=O)(=O)N3CCN(S(=O)(=O)c4c(F)cccc4F)CC3)cc2[nH]c1=O,i,nt,i,i,nt
Cc1cc(/C=C(\C#N)C(=O)NCc2cccs2)c(C)n1-c1ccc([N+](=O)[O-])cc1,-56,i,i,i,i
CCOc1ccccc1N(CC(=O)NCCc1ccc(OC)cc1)S(=O)(=O)c1ccc(C)cc1,nt,i,nt,nt,i
CN1C(=O)/C(=C\c2cccc(OCc3ccccc3)c2)SC1=S,-34,i,i,i,i
CCn1cnc2c(=O)oc3ccc(S(=O)(=O)Nc4ccc(OC)cc4)cc3c21,i,nt,i,i,i
O=S(=O)(c1ccc(Cl)cc1)c1nc(-c2ccccc2)oc1N1CCN(c2ccccc2)CC1,i,nt,i,i,i
SMILES,D1 antag,D3 antag,D1 potentiator,D1 ag,DRD3 agonist
CC(=O)Nc1nonc1-c1nnc(SCC(=O)Nc2cccc(F)c2)n1-c1ccccc1,i,nt,i,i,i
CN(c1nnc(NC(=O)Nc2ccc(Br)cc2)s1)C1CCCCC1,i,nt,i,i,i
COc1ccc(-n2c(SCC(=O)Nc3cccc(C)c3C)nc3c([nH]c4ccccc43)c2=O)cc1,i,nt,i,i,i
Cc1cccc(CS(=O)(=O)c2ncc(Cl)c(C(=O)Nc3c(C)cccc3C)n2)c1,-32,-100,i,i,i
CN(CCCNC(=O)c1cc2c(=O)[nH]c3ccccc3c2n1C)Cc1ccccc1,i,i,i,i,i
Cc1ccccc1S(=O)Cc1ccc(C(=O)NC2CCN(Cc3ccccc3)CC2)o1 (centres undefined),i,i,i,i,i
Cc1ccc(SCC(=O)Nc2cc([N+](=O)[O-])ccc2O)cc1,i,i,i,30.2,i
Cc1ccc(C)c(Cn2c3ccccc3c3cnn(CC(=O)NC(C)c4ccccc4)c(=O)c32)c1 (centres undefined),i,nt,i,i,i
CCc1nnc2c3ccccc3nc(Nc3ccc(F)cc3C)n12,i,nt,i,i,i
O=C(Nc1cc(F)ccc1F)C1CCN(C(=O)c2cnn(-c3ccccc3)c2-n2cccc2)CC1,i,nt,i,i,i
NC(=O)c1ccccc1NS(=O)(=O)c1ccc2c(c1)OCCO2,-35.7,i,i,i,i
Cc1ccc(C(=O)NCC(=O)OCC(=O)c2ccc(C)c([N+](=O)[O-])c2)cc1,-46,i,i,i,i
COc1cc(OC)cc(-c2nnc(SCC(=O)N3CCCc4ccccc43)o2)c1,i,i,i,i,i
Cc1cccnc1C(NC(=O)C1CCN(CCOc2ccc(Cl)cc2Cl)CC1)c1ccc(Cl)cc1 (centres undefined),nt,i,nt,nt,41
CC(C)(C)c1ccc(NC(=O)C2=CC=CN3CCS(=O)(=O)N=C23)cc1,i,i,i,i,i
O=C(CN1C(=O)NC2(CCCC2)C1=O)OCCOc1ccccc1,i,i,i,i,i
Cc1ccc(NC(=O)COc2ccccc2CNC(C)(C)CC(C)(C)C)cc1,i,i,i,61.8,i
ClC(Cl)(c1nnnn1-c1ccccc1)c1nnnn1-c1ccccc1,i,-72.0,i,i,i
CCn1c(SCC(=O)Nc2cccc(Cl)c2)nnc1-c1nonc1NC(C)=O,i,nt,i,i,i
C=CCn1c(N)cc(=O)nc1SCC(=O)N1CCN(c2ccc(F)cc2)CC1,i,-153.0,i,i,i
Fc1ccc(-c2n[nH]c(=S)n2Cc2ccccc2)cc1,i,i,i,i,i
Oc1c(CN2CCCCC2)cc(COCc2ccccc2)c2cccnc12,i,-125,i,i,i
O=C(COc1cccc(C(F)(F)F)c1)Nc1cccnc1,-31,i,i,i,i
COc1ccc(C)cc1NC(=O)N1CCCn2nc(C)cc21,i,nt,i,i,i
Cc1cc(C)cc(NC(=O)C2COc3ccccc3O2)c1 (centres undefined),nt,i,nt,nt,i
SMILES,D1 antag,D3 antag,D1 potentiator,D1 ag,DRD3 agonist
Cc1cccc(N2CCN(C(=O)c3oc(=O)c4ccccc4c3-c3ccccc3)CC2C)c1 (centres undefined),i,nt,i,i,i
CN(CC(=O)Nc1ccc(Cl)c(Cl)c1)CC(=O)N1CCCCCC1,nt,i,nt,nt,i
O=C(Cc1csc(N2CCOCC2)n1)N/N=C/c1ccc(O)c(O)c1O,i,-57.4,i,i,i
CCCCCc1ccc(OCCOCCn2c[n+](C)c3ccccc32)c(CCCCC)c1,i,i,i,129,i
CCN(CC)CCCNC(=O)Cc1csc2nc(-c3ccc(Cl)cc3)cn12,i,nt,i,i,i
O=C1N(c2ccccc2C(F)(F)F)O[C@@]1(c1ccccc1)C1CCCCC1,nt,-57,i,i,i
Cc1ccc2occ(CC(=O)Nc3c(C(=O)Nc4ccc(Cl)cc4)oc4ccccc34)c2c1,i,nt,i,i,i
COc1ccc(NC(=O)c2cnn(-c3ccc(F)cc3F)c2C2CCN(C(=O)OC(C)(C)C)CC2)cc1Cl,i,nt,i,i,i
Cc1ccccc1-c1nc(SCC(=O)NCc2ccco2)c2c(=O)n(C)c(=O)n(C)c2n1,i,nt,i,i,i
S=c1[nH]nc(-c2cccnc2)n1Cc1ccccc1,i,-53,i,i,i
COc1ccc2c(c1)/C(=C\c1cccc(/C=C3/C(=O)Nc4ccc(OC)cc43)n1)C(=O)N2,nt,-53,nt,nt,i

# Bioassay records from PubChem.
